A number with no mark means an inactive call. No rule for the calls is given here.
Biological target: Pantothenate synthetase (Mycobacterium tuberculosis (strain ATCC 25618 / H37Rv)) (UniProt P9WIL5)
Assay: Recombinant Mtb pantothenate synthetase (PanC) inhibitors, coupled enzyme, confirmatory (AID 375);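 also: 0% = full reaction with vehicle and 100% = no enzyme background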
Conditions: coupled enzyme assay; at 10 µM, stronger effect = higher value

Chain of Pantothenate synthetase (Mycobacterium tuberculosis (strain ATCC 25618 / H37Rv)) (P9WIL5 whole entry, looked up): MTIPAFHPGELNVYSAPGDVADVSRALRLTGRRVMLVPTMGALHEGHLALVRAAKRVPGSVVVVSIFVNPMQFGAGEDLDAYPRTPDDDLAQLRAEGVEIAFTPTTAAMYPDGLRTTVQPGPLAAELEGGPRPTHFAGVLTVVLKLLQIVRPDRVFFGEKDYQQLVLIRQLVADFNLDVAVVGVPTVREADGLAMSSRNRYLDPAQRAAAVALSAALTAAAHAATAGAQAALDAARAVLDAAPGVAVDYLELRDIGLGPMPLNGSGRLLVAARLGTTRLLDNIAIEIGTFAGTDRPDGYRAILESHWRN

First: Cc1nnc(SC(=O)N2c3ccccc3Sc3ccccc32)s1
Second: Cc1ccc(S(=O)(=O)N2CCCC2C(=O)OCc2nc3ccccc3s2)cc1 (configuration not stated)
The inhibition of the first is higher: 6% for the first, 0% for the second.

First: CCCCCCn1c(CN2CCCC(C)C2)nc2c1c(=O)n(C)c(=O)n2C (configuration not stated)
Second: CN(C=C1C(=O)CC(C)(C)CC1=O)CCN1CCNCC1
The inhibition of the first is higher: 6% for the first, 1% for the second.

Going from `N#CC1=C(N)Oc2n[nH]c(-c3ccncc3)c2C1c1ccsc1` (configuration not stated) to `CCc1nc(N)c(C#N)c(-c2ccc(OC)c(OC)c2)c1C`, the inhibition rises from 0% to 2%.

First: Cc1ccc2c(C)nc(Nc3nc(CSc4nnnn4-c4ccccc4)cc(=O)[nH]3)nc2c1
Second: Cc1cc(C)c2c(n1)nn1c(N3CCN(c4ccccc4C)CC3)cc(C)nc21
The inhibition of the first is higher: 11% for the first, 4% for the second.

First: COc1ccc2c(c1)cc(C(=O)O)n2C
Second: CCOC(=O)CSc1nnc(CNC(=O)c2ccc(OC)c(OC)c2)n1C
The inhibition of the first is higher: 6% for the first, 0% for the second.

`Cc1cccc(NS(=O)(=O)c2cc(C(=O)OCC(=O)Nc3cc(C)on3)ccc2C)c1` and `C/C(N)=C(/C#N)C(=O)CSc1nnc(Nc2cccc(C)c2)s1` are the same in inhibition: 0% for the first, 0% for the second.

Compared with `O=C(CCCC(=O)OCC(=O)NC1CCCC1)Nc1ccccn1`, `CCOC(=O)NC(c1ccccc1)C1CCCCC1=O` (configuration not stated) is lower in inhibition: 4% for the first, 0% for the second.

First: O=C(CS(=O)(=O)c1cn(Cc2ccc(Cl)cc2)c2ccccc12)N1CCCC1
Second: CCOc1ccc2ccccc2c1C(=O)N1CCN(c2ccccc2)CC1
The inhibition of the first is lower: 6% for the first, 9% for the second.

With `Cc1cc(S(=O)(=O)N2CCN(c3ccccc3C)CC2)ccc1F` the inhibition was 5%.

Source: PubChem BioAssay
